Screens deposited in PubChem by several laboratories.
CYP2C19 activ: human CYP2C19 activators, primary screen, biochemical, luminescence; 96,000 tested, under 10 active; Cytochrome P450 2C19 (Homo sapiens), P33261; activation factor at 5 µM; recombinant CYP2C19, luciferin-H EGE luminescence; active compounds read high; 0 = fully inhibited enzyme, 1 = untreated enzyme;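 active means activation factor of at least 2 at 5 µM in the primary screen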
CYP2C19 inhib: blockers of cytochrome P450 2C19 activity – biochemical, luminescence, ADME assay, primary screen; P33261; 21% of 96,000 active; CYP2C19 Supersomes, luciferin-H EGE luminescence, 30 min; inhibition, % at 5 µM; AID 778, 2007;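 active means CYP2C19 inhibition above a set limit at 5 µM in the primary screen, cut at about 50% in these data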
PTK2B oligo ant: antagonists of Pyk2 self-association, primary screen, Q293 cells, FERM NanoBiT luminescence, HTS; Protein-tyrosine kinase 2-beta (Homo sapiens), Q14289; active compounds read low; 0.83% of 99,000 active; z-score (the deposit names both 25 µM and 10 µM); AID 1347419, 2020;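 active means Z-score of -3 or lower, scaled per plate to the spread of control and sample wells; inactive means z-score above -3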;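 further: negative z-score means lost luminescence so less FERM oligomerization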
CYP2C9 inhib: blockers of cytochrome P450 2C9 activity – biochemical, luminescence, ADME assay, primary screen; CYP2C9 Supersomes, luciferin-H conversion; P11712; inhibition, % at 5 µM; 20% of 96,000 active;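 active means blocking of liver enzyme CYP2C9 beyond about 50% at 5 µM, limit read from the data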
Target sequence (P11712 whole entry, looked up): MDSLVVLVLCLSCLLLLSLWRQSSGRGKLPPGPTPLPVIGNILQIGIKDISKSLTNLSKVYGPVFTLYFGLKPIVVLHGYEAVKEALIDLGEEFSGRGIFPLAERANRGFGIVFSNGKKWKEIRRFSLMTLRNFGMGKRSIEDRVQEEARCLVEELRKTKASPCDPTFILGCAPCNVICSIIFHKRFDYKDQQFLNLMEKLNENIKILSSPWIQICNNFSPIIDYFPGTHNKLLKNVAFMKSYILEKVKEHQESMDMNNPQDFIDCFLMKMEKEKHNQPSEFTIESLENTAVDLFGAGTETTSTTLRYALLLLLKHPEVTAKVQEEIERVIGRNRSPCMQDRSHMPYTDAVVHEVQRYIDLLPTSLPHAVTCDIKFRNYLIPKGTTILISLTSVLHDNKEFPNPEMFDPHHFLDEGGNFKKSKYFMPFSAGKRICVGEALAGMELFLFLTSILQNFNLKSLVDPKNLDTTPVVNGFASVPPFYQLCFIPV
CYP2C9 activ: human CYP2C9 activators, primary screen, biochemical, luminescence. 1.4% of 96,000 active. AID 1024, 2008. activation factor at 5 µM. recombinant CYP2C9, luciferin-H conversion; active compounds read high; factor 1 = untreated enzyme, 0 = blocked;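 active means activation factor of 2 or more for CYP2C9 at a 5 µM dose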
Cav3 T inh: Cav3.2 calcium influx blockers – cell-based, Fluo-4 calcium fluorescence, FDSS, MLSMR library, primary screen | Cav3.2-expressing cells; active compounds read low | Voltage-dependent T-type calcium channel subunit alpha-1H (Homo sapiens), O95180 | B-score at 10 µM | 4% of 100,000 active | AID 449739, 2010;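 active means single-dose well whose peak fluorescence ratio is a statistical outlier from its plate by either plate-standardised score or position-corrected B-score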
A number is an active result; 0 = inactive; - = no result shown. Only some compounds are listed: those with a hit (about 27% of all), similar ones and a draw of the others.

SMILES	CYP2C19 activ	CYP2C19 inhib	PTK2B oligo ant	CYP2C9 inhib	CYP2C9 activ	Cav3 T inh
N#Cc1ccc(-c2nnnn2-c2ccc3c(c2)OCO3)cc1	0	61	0	0	0	0
CS(=O)(=O)N1CCCC(C(=O)NCCN2CCC(Cc3ccccc3)CC2)C1 (stereo not drawn)	0	64	0	0	0	0
CCCNC(=O)c1cc2nc(-c3ccccc3)cc(C(F)(F)F)n2n1	-	-	0	-	-	0
O=C(CCS(=O)(=O)c1ccc(Br)s1)NCc1ccccc1	0	60	0	0	0	0
Cc1ccc(S(=O)(=O)N(CC(=O)NCCSCc2ccco2)c2cc(C)ccc2C)cc1	-	-	0	-	-	-6.74
CC(C)CSc1ncnc2c1oc1nc3c(cc12)COC(C)(C)C3	0	0	0	72	0	-
Cc1ccc(C)c2[nH]c(=O)c(CCNC(=O)C(C)(C)C)cc12	0	0	-	0	0	0
CCOC(=O)c1c(NC(=O)c2ccco2)sc2c1CCCC2	0	0	0	56	0	0
O=C(NC1CCCc2ccccc21)C1CCN(c2c3c(nc4ncnn24)CCC3)CC1 (stereo not drawn)	0	0	0	0	0	0
CC1=C(C(N)=O)C(c2ccncc2)n2nc(-c3ccccc3Cl)nc2N1 (stereo not drawn)	0	0	-	0	0	0
Cc1cc2ccccc2n1CCNC(=O)Cc1ccccc1	0	96.2	-	81.4	0	0
CCOC(=O)CN(C(=O)CSc1nnc2c(n1)[nH]c1c(C)cc(C)cc12)c1ccccc1	0	0	-	0	0	0
CCC(=O)Nc1cccc(-c2nnc(SCC(=O)c3ccccc3)n2C)c1	0	0	0	0	0	0
O=C1NN(c2ccc(Cl)c(Cl)c2)C(=O)/C1=C/c1cccc(OC(=O)c2cccs2)c1	0	0	-	0	0	0
Cc1ccc(Oc2ccccc2/C=N/O)cc1	0	82.3	0	0	0	0
Cc1ccc(NC(=O)CC(=O)NCCN2CCOCC2)cc1	0	0	0	0	0	0
CCCCn1c(SCc2ccccn2)nc2c1c(=O)n(C)c(=O)n2C	-	-	0	-	-	0
COc1ccc(C(=O)N2CCN(S(=O)(=O)N3CCOCC3)CC2)cc1OC	0	0	0	0	0	0
CC(C)[C@@H]1NC(=O)c2cc([N+](=O)[O-])cc(I)c2NCCCC[C@@H](C(=O)NC(CC(=O)O)C(N)=O)NC(=O)[C@H](CO)NC1=O (stereo partly drawn)	-	-	-	-	-	0
COc1ccc(CSc2nnnn2C)cc1[N+](=O)[O-]	0	0	0	0	0	0
CN=c1scc(C)n1/N=C/c1ccc2c(c1)OCO2	0	0	0	0	0	-4
Cc1cc(C)cc(N2C(=O)C3C4C=CC(C4)C3C2=O)c1 (stereo not drawn)	0	63	0	0	0	0
COc1ccc(N2CCN(C(=O)c3ccc(OCC4CCCO4)cc3)CC2)cc1 (stereo not drawn)	0	0	0	0	0	0
O=C(Nc1nc(-c2ccncc2)cs1)c1ccco1	0	97	0	76	0	0
CCc1cc(C(=O)COc2ccccc2F)c(O)cc1O	0	95.8	0	60.2	0	-8.98
SMILES	CYP2C19 activ	CYP2C19 inhib	PTK2B oligo ant	CYP2C9 inhib	CYP2C9 activ	Cav3 T inh
COc1ccccc1-n1c(CNc2ccc(F)cc2)nnc1SCC(=O)Nc1cc(C)on1	-	-	0	-	-	0
CSc1nnc(-c2ccc(S(=O)(=O)N3CCCC3)cc2)n1C	0	0	0	0	0	0
Cc1ccccc1NC(=S)NNc1ncc(C(F)(F)F)cc1Cl	0	77	0	0	0	0
COC(=O)C1(Cc2ccc(O)cc2)OC(=O)C(O)=C1c1ccc(O)cc1 (stereo not drawn)	-	-	-	-	-	0
Cc1ccc(-c2nnn(CC(=O)N3CCN(c4ccccc4)CC3)n2)o1	0	0	0	0	0	0
COC1CCCCC1NS(=O)(=O)c1ccc(Cl)cc1 (stereo not drawn)	0	94.4	-	0	0	-
Cc1sc2ncnc(OCC(=O)c3ccc(S(=O)(=O)N4CCCC4)cc3)c2c1C	0	73	0	69	0	0
Cn1c(=O)c(-c2ccccc2)nc2ccccc21	-	-	0	-	-	0
CCc1ccc(-c2nc(CN3CCC(C(=O)NCc4ccc(F)cc4)CC3)c(C)o2)cc1	0	0	0	0	0	-7.3
CCC1(CC)NC(=O)NC1=O	0	0	0	0	0	0
O=C(Nn1cnnc1)c1ccccc1-c1ccccc1	0	0	0	0	0	0
O=C(Nc1nnc(C2CCCCC2)s1)c1ccco1	0	0	0	0	0	0
O=C(Nc1nccs1)c1ccccc1N=Cc1ccccc1	0	93	0	80	0	0
COc1cc(S(=O)(=O)N2CCOCC2)ccc1NC(=O)COC(=O)c1ccccn1	0	0	0	0	0	0
CSc1cc(-c2ccc(Cl)cc2)c(C(=O)NC(C)C)s1	0	69	0	0	0	-
Cc1cc(S(=O)(=O)Nc2ccccc2C)ccc1F	-	-	0	-	-	0
Fc1ccc(CSc2nnc(-c3cccnc3)n2Cc2ccco2)cc1	0	0	0	0	0	0
CCCCNC(=O)NS(=O)(=O)c1ccc(C(=O)OC(C)C)o1	0	0	0	69.4	0	0
CCCCOc1ccc(Cl)cc1CSc1nnc(C)n1N	0	0	0	0	0	0
COc1ccc(CN2C3CCCC2CC(NC(=O)Nc2ccccc2)C3)cc1 (stereo not drawn)	-	-	0	-	-	0
O=C(N/N=C/c1cccs1)C1COc2ccccc2O1 (stereo not drawn)	0	82	0	0	0	0
C(=N\n1cnnc1)/c1ccc(-c2ccccc2)cc1	0	99	0	98	0	0
COc1ccc(NC(=O)c2c(NC(=O)CNCc3ccco3)sc3c2CCC3)cc1	0	63	0	93	0	0
O=C(Nc1ccc2c(c1)CCC2)C1CCCO1 (stereo not drawn)	-	-	0	-	-	0
CC(=O)c1ccc(NC2c3ncccc3C(=O)N2Cc2ccc(F)cc2)cc1 (stereo not drawn)	0	76	0	0	0	0
Cn1c(=O)c2ccccc2n(Cc2ccccc2F)c1=O	0	52	0	0	0	0
CCOc1ccc(N2CC(C(=O)Nc3cccc(C)c3C)CC2=O)cc1 (stereo not drawn)	0	0	0	0	0	0
CC1=NCC(C)c2c1[nH]c1ccccc21 (stereo not drawn)	0	0	0	0	0	0
